# Source: PubChem
# HP1b binding inh: HP1-beta chromodomain-methylated histone interaction inhibition. AlphaScreen HP1-beta / biotin-H3K9me3 peptide binding. Potency, µM (doses to about 114 µM), for inactives: at the highest dose activity change, negative = inhibition, most hits filed as inhibitors. hit rate 0.56% among 390,000. AID 540317; also: nearly all actives have a fitted effect of over 70% in size
# Target sequence (P83916 whole entry, looked up): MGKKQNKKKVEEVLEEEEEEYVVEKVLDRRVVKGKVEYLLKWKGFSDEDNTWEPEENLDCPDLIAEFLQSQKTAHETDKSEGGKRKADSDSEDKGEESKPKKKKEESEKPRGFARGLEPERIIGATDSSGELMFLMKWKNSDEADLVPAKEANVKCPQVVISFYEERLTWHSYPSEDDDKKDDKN
#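 AlphaScreen: HP1-beta (50 nM) preformed 30 min with biotin-H3(1-18)K9me3 peptide (50 nM) in PBS pH 7.4, 0.01% Tween-20. Compound added for 30 min at RT, then streptavidin donor/nickel chelate acceptor beads (10 ug/mL) for 30 min.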
# G9a block: blocks human histone lysine methyltransferase G9a; Q96KQ7; G9a H3K9 monomethylation, AlphaScreen, 2 h; Potency, µM (doses to about 102 µM), without a hit: top-dose activity, negative = inhibition, most hits filed as inhibitors; hit rate 8.8% among 350,000; AID 504332; also: % is scaled to controls: 0 for no effect and ±100 for the full control effect; nearly all actives have a fitted effect of over 75% in size
# Target sequence (Q96KQ7 913-1193 limits assumed): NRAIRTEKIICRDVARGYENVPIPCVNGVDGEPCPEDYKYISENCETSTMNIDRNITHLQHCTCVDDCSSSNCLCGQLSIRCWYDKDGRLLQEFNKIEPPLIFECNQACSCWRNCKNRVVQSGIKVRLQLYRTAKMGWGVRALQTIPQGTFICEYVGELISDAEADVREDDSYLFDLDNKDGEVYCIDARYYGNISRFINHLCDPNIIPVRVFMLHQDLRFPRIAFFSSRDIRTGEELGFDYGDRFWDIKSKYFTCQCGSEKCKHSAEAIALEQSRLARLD
#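 Readings reflect AlphaScreen signal from monomethyl-H3K9 antibody detection. HMT at 20 nM; substrate b-H3K9 500 nM; cofactor SAM 20 uM; 2 h RT reaction; compounds tested as titrations in qHTS with 15 min preincubation.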
# L3MBTL1 inh: blocks human L3MBTL1; Q9Y468; AlphaScreen L3MBTL1–H3K9me1 peptide binding; Potency, µM (titrated, usually from 57.1 µM), inactives show at the top dose activity, negative = inhibition, usual class: inhibitors; hit rate 0.66% among 230,000; AID 485360; also: % is scaled to controls: 0 for no effect and ±100 for the full control effect; nearly all actives have a fitted effect of over 60% in size
#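 First, the protein-peptide complex forms for 30 min at room temperature (L3MBTL1 50 nM, biotinylated H3K9me1 peptide 75 nM). Next, compounds are pin-transferred and incubated 30 min. Finally, AlphaScreen beads are added and read after 30 min.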
# Sfp inh: inhibitors of Bacillus subtilis Sfp phosphopantetheinyl transferase; Q9F4F7; Biochemical Sfp PPTase activity, qHTS; Potency, µM, without a hit: largest response in the series, negative = inhibition, hits mostly inhibitors; hit rate 3.5% among 310,000; AID 1490;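 also: the enzyme is Sfp with the accession as filed and its product quenches rhodamine fluorescence; 0% = enzyme reaction without inhibitor and -100% = no enzyme wells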
#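 Fluorescence-quenching assay: 15 nM Sfp-PPTase preincubated 15 min at room temperature with compound, then 5 uM rhodamine-CoA and 12.5 uM BHQ-2-labelled YbbR peptide added. Fluorescence (ex 525/em 598 nm) read at start and after 30 min; difference gives rate.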
# BAZ2B inh: BAZ2B (human) inhibition. AID 504333. AlphaScreen BAZ2B-H3K14Ac peptide displacement. hit rate 4.4% among 360,000. Q9UIF8. Potency, µM (highest dose often 114 µM), for the others: at the highest dose activity change, negative = inhibition, most hits filed as inhibitors; also: % is scaled to controls: 0 for no effect and ±100 for the full control effect; nearly all actives have a fitted effect of over 60% in size
#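 BAZ2B 50 nM plus b-H3(5-23)K14Ac 50 nM, PBS pH 7.4/0.01% Tween-20, 30 min RT; compound added (max 110 uM), 30 min RT; streptavidin donor/Ni-chelate acceptor beads 10 ug/mL final, 20 min dark; AlphaScreen read.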
# JMJD2A Tudor: blocks the human JMJD2A Tudor domain; O75164; Potency, µM (doses to about 114 µM), inactives show at the highest dose activity change, negative = inhibition, usual class: inhibitors; AlphaScreen JMJD2A-Tudor / H3K4me3 peptide binding; AID 504339; hit rate 4.4% among 390,000; also: % is scaled to controls: 0 for no effect and ±100 for the full control effect; nearly all actives have a fitted effect of over 50% in size
# Active calls of the source: *; ? = inconclusive; . = no result given; ! = a repeat was not active; [ ] = dose if it differs, or a comment. Compounds with a hit are over-represented: about 12% of the library has one in this group of screens. Calls follow the shape of the dose curve; as a rule, active = well fitted curve in the direction sought with a large enough effect; inconclusive = small, poorly fitted or top-dose-only effect, or another doubt; inactive = no such curve, though single readings can be large; an effect the other way counts as inactive or inconclusive. Potency is read from the fitted curve at half-maximal effect.
SMILES,HP1b binding inh,G9a block,L3MBTL1 inh,Sfp inh,BAZ2B inh,JMJD2A Tudor
Cc1cccnc1-n1c(-c2ccco2)nc2ccccc2c1=O,22%,50µM*,-6%,0%,-6%,13%
CCN1C(=O)C(=C2C=C(C)N(Cc3ccco3)C(C)=C2)C(=O)N(CC)C1=S,77%,53%,38%,3%,32%,20%
COC(=O)[C@@]1(Cc2ccccc2)[C@H]2c3cc(C(=O)N(C)C)n(C)c3C[C@H]2CN1C(=O)c1ccccc1,.,.,.,12%,.,.
CCC1(CC)CCNC1=O,.,.,.,-3%,.,.
O=C1NC(=O)C(=Cc2ccc(N3CCN(C(=O)c4ccccc4)CC3)c([N+](=O)[O-])c2)C(=O)N1,?,11µM*,.,28µM*,?,40µM*
CCN(CC)c1ccc(C=C2C(=O)N(C)C(=S)N(C)C2=O)o1,-25%,20µM*,-17%,-17%,?,-30%
O=C1CC(N2CC=C(c3ccc(F)cc3)CC2)C(=O)N1c1ccc(F)cc1 (centres undefined),31%,25µM*,-2%,3%,-12%,?
CC1CN(c2ccc([N+](=O)[O-])cc2Cl)CCN1 (centres undefined),20%,40µM*,.,-23%,-11%,-14%
CCOP(=S)(OCC)Oc1cc(C)oc(=O)c1,-11%,.,-15%,20µM*,?,-24%
CCN1CCN(c2ccc(N)c(C)c2)CC1,3%,45µM*,-11%,10%,-28%,-27%
Cc1[nH]c(=S)c(C#N)c2c1CCCC2,39%,1.8µM*,.,1%,?,20µM*
CCOC(=O)c1cc2c(cn1)[C@@H](CCO)NC2,13%,.,.,.,.,45µM*
CSC(=Nc1ccccc1)c1c(O)n(C)c(=O)n(C)c1=O,46%,?,-9%,56µM*,8%,-26%
CC[C@@H](CO)Nc1nc(NCc2ccccc2)c2ncn(C(C)C)c2n1,.,-8%[59 µM],.,.,.,.
C[C@@H]1O[C@@H](O[C@H]2C[C@@H](O)[C@]3(CO)[C@@H]4C(CC[C@]3(O)C2)[C@@]2(O)CC[C@H]([C@@H]3COC(=O)C3)[C@@]2(C)C[C@H]4O)[C@H](O)[C@H](O)[C@H]1O (some centres undefined),.,-7%[59 µM],.,.,.,.
C=CCN1CC[C@]23c4c5ccc(O)c4O[C@H]2C(=O)CC[C@@]3(O)[C@H]1C5,20%,40µM*!,7%,10%,35%,-26%
CC(C)Cc1[nH]c(=O)c(C#N)c2c1CCC2,26%,4%,4%,0%,-1%,-19%
CCN1C[C@@]2(COC)[C@H]3[C@@H](OC)[C@H]4C1[C@@]3([C@H](OC)C[C@@H]2O)[C@H]1C[C@@]2(O)[C@@H](OC(=O)c3ccccc3)[C@@H]1[C@@]4(OC(C)=O)[C@H](O)[C@@H]2OC,.,11%[21.5 µM],.,6%,.,.
COc1ccc(N2C(=O)CC(N3CCC(n4c(=O)[nH]c5ccccc54)CC3)C2=O)cc1 (centres undefined),56%,40µM*,.,8%,3%,-6%
Cc1cc(N=Nc2ccccc2C)ccc1N,35µM*,.,.,.,.,40µM*
O=C(O)C(Cc1cnc[nH]1)NS(=O)(=O)c1ccc(Br)cc1 (centres undefined),2%,40µM*,.,-24%,-7%,10µM*
Cn1cc(/C=C(\C(=O)O)C(C(=O)O)=C2CCCCC2)c2ccccc21,-20%,32µM*,-6%,2%,?,?
COC12C(COC(N)=O)C3=C(C(=O)C(C)=C(N)C3=O)N1CC1C2N1C (centres undefined),31%,50µM*,.,-11%,-33%,?
S=c1[nH]nc(-c2ccc3ccccc3n2)n1-c1ccc2c(c1)OCCO2,8%,.,30%,-2%,?,45µM*
O=C1NC(=O)N(c2ccccc2)C(=O)/C1=C\c1ccc2c3c(cccc13)CC2,.,7.1µM*,9%,40µM*,?,.
Cc1ccccc1NC(=S)NC(NC(=O)CF)C(Cl)(Cl)Cl (centres undefined),32%,-1%[59 µM],2%,14%,-21%,3%
NC(Cc1ccc(Oc2cc(I)c(O)c(I)c2)c(I)c1)C(=O)O (centres undefined),.,?,.,-13%,.,.
COc1ccc(C=C2C(=O)N(C)C(=O)N(C)C2=O)cc1CSc1ccccn1,40%,45µM*,-1%,45µM*,-23%,?
